# Assay results: paper PMC8384837, “Expanding the binding specificity for RNA recognition by a PUF domain”
# Numbering of substitutions follows the chain as printed.
# What was measured:
# Experiment in all cases: yeast three-hybrid, YBZ-1, SC-Leu-His + 0.5 mM 3-AT, 4 days
# Settings in all cases: tags: N-Gal4 AD-HA kept; label: inside an RPR1-promoter hybrid RNA with tandem MS2 sites; ssRNA
# PUM1 PUF domain R5-RRS = PUM1 PUF domain R5-RRS (Homo sapiens, UniProt Q14671 828-1176, C1007R;Q1011S)
# Outline: (§1)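 The interaction score is the log change in how often each variant appears, from input to selection. Frequencies came from PCR-amplified, Illumina-sequenced repeat regions of Pumilio-1 PUF domain libraries grown in strain YBZ-1 (LexA–MS2 coat fusion, HIS3 reporter) alongside matching RNA elements. Input plates were SC-Leu and selection plates were SC-Leu-His + 0.5 mM 3-AT, each for four days, and the log2 calculation used a pseudocount of 1 where a variant was absent.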
# PUM1 PUF domain R4-VPQ = PUM1 PUF domain R4-VPQ (Homo sapiens, UniProt Q14671 828-1176, N971V;H972P)
# Outline: as §1
# PUM1 PUF domain R1-KSN = PUM1 PUF domain R1-KSN (Homo sapiens, UniProt Q14671 828-1176, S863K;R864S;Q867N)
# Outline: as §1
# PUM1 PUF domain R5-TRG = PUM1 PUF domain R5-TRG (Homo sapiens, UniProt Q14671 828-1176, C1007T;Q1011G)
# Outline: as §1
# PUM1 PUF domain R5-GLW = PUM1 PUF domain R5-GLW (Homo sapiens, UniProt Q14671 828-1176, C1007G;R1008L;Q1011W)
# Outline: as §1
# PUM1 PUF domain R4-VSL = PUM1 PUF domain R4-VSL (Homo sapiens, UniProt Q14671 828-1176, N971V;H972S;Q975L)
# Outline: as §1
# PUM1 PUF domain R6-VFQ = target: T1, PUM1 PUF domain R6-VFQ (Homo sapiens, UniProt Q14671 828-1176, N1043V;Y1044F)
# T1 sequence: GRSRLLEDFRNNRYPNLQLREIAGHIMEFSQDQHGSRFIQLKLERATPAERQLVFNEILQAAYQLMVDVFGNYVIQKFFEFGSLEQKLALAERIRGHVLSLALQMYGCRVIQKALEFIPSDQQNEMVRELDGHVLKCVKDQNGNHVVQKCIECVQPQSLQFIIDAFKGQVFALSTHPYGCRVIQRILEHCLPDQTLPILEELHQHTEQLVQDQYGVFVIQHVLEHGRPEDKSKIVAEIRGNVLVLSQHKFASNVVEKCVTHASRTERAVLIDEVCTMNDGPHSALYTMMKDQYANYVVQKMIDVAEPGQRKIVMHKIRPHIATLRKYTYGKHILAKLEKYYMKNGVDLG
# Outline: as §1
# PUM1 PUF domain R6-LWQ = target: T2, PUM1 PUF domain R6-LWQ (Homo sapiens, UniProt Q14671 828-1176, N1043L;Y1044W)
# T2 sequence: T1 sequence with V216L, F217W
# Outline: as §1
# PUM1 PUF domain R5-HKE = PUM1 PUF domain R5-HKE (Homo sapiens, UniProt Q14671 828-1176, C1007H;R1008K;Q1011E)
# Outline: as §1
# PUM1 PUF domain R8-RFP = PUM1 PUF domain R8-RFP (Homo sapiens, UniProt Q14671 828-1176, N1122R;Y1123F;Q1126P)
# Outline: as §1
# Chain of PUM1 PUF domain R5-RRS (Q14671 828-1176 C1007R/Q1011S): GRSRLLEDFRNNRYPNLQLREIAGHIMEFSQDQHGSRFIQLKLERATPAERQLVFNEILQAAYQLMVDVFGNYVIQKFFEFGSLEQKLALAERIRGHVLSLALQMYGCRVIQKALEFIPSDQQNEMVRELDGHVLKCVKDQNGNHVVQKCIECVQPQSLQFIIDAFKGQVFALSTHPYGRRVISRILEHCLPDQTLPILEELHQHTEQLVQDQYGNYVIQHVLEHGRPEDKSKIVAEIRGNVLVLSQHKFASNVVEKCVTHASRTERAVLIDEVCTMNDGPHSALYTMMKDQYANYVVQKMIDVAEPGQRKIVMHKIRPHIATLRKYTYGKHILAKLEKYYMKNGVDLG
sequence,measurement,setting,value
GGCUAGAACUAGUGGAUCCCCCGGCGCCCGGCGGCUCGAGCCCGGGUAAGUGUGAAUAGUCUGCAUGCCGCCGGGCGCCAUGCCUGCAGGUCGACUCUAGAAAACAUG,binding signal,PUM1 PUF domain R5-RRS,1.53 log2 enrichment (interaction score)
GGCUAGAACUAGUGGAUCCCCCGGCGCCCGGCGGCUCGAGCCCGGGUAAGUGUAUAUAGUCUGCAUGCCGCCGGGCGCCAUGCCUGCAGGUCGACUCUAGAAAACAUG,binding signal,PUM1 PUF domain R4-VPQ,2.78 log2 enrichment (interaction score)
GGCUAGAACUAGUGGAUCCCCCGGCGCCCGGCGGCUCGAGCCCGGGUAAGUGUAAAUCGUCUGCAUGCCGCCGGGCGCCAUGCCUGCAGGUCGACUCUAGAAAACAUG,binding signal,PUM1 PUF domain R1-KSN,4.24 log2 enrichment (interaction score)
GGCUAGAACUAGUGGAUCCCCCGGCGCCCGGCGGCUCGAGCCCGGGUAAGUGUUAAUAGUCUGCAUGCCGCCGGGCGCCAUGCCUGCAGGUCGACUCUAGAAAACAUG,binding signal,PUM1 PUF domain R5-TRG,2.97 log2 enrichment (interaction score)
same,binding signal,PUM1 PUF domain R5-GLW,1.6 log2 enrichment (interaction score)
same,binding signal,PUM1 PUF domain R5-RRS,4.6 log2 enrichment (interaction score)
GGCUAGAACUAGUGGAUCCCCCGGCGCCCGGCGGCUCGAGCCCGGGUAAGUGUAAAUAGUCUGCAUGCCGCCGGGCGCCAUGCCUGCAGGUCGACUCUAGAAAACAUG,binding signal,PUM1 PUF domain R5-TRG,2.68 log2 enrichment (interaction score)
same,binding signal,PUM1 PUF domain R5-GLW,2.11 log2 enrichment (interaction score)
same,binding signal,PUM1 PUF domain R5-RRS,2.42 log2 enrichment (interaction score)
same,binding signal,PUM1 PUF domain R4-VSL,2.71 log2 enrichment (interaction score)
same,binding signal,PUM1 PUF domain R6-VFQ,3.65 log2 enrichment (interaction score)
same,binding signal,PUM1 PUF domain R6-LWQ,5.83 log2 enrichment (interaction score)
GGCUAGAACUAGUGGAUCCCCCGGCGCCCGGCGGCUCGAGCCCGGGUAAGUGUCAAUAGUCUGCAUGCCGCCGGGCGCCAUGCCUGCAGGUCGACUCUAGAAAACAUG,binding signal,PUM1 PUF domain R5-HKE,3.67 log2 enrichment (interaction score)
same,binding signal,PUM1 PUF domain R5-RRS,4.44 log2 enrichment (interaction score)
GGCUAGAACUAGUGGAUCCCCCGGCGCCCGGCGGCUCGAGCCCGGGUAAGUGAAAAUAGUCUGCAUGCCGCCGGGCGCCAUGCCUGCAGGUCGACUCUAGAAAACAUG,binding signal,PUM1 PUF domain R6-VFQ,8.19 log2 enrichment (interaction score)
GGCUAGAACUAGUGGAUCCCCCGGCGCCCGGCGGCUCGAGCCCGGGUAAGCGUAAAUAGUCUGCAUGCCGCCGGGCGCCAUGCCUGCAGGUCGACUCUAGAAAACAUG,binding signal,PUM1 PUF domain R8-RFP,5.8 log2 enrichment (interaction score)
